# Measured values reported in PubChem BioAssay (Tox21).
# Inconclusive results are not listed. Where a call stands in place of a potency, no number is given. Activity calls are given as the source filed them. Calls follow the shape of the dose curve; as a rule, active = well fitted curve in the direction sought with a large enough effect in the repeat runs; inconclusive = weak or mixed curves; inactive = no such curve, though single readings can be large; an effect the other way counts as inactive or inconclusive.
# Key:
# [1] = A CellTox Green Cytotoxicity Assay to monitor cytotoxicity in HEK293 cells - 40 hour (AID 1224871); also: nearly all actives have a fitted effect of over 45% in size; also: potency is read from the fitted curve at half-maximal effect
# Outline: (§1)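 Nonlytic real-time cytotoxicity: HEK293 + CellTox Green reagent plated, 5 h preincubation, pintool compound addition (23 nL in DMSO), 37 C for 40 h, fluorescence measured at successive time points.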
# [2] = qHTS RealTime-Glo MT Cell Viability Assay in HepG2 cells - 8 hour (AID 1224873); also: nearly all actives have a fitted effect of over 55% in size; also: potency is read from the fitted curve at half-maximal effect
# Outline: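 HepG2 cells (600/well) mixed with RealTime-Glo MT reagent, settled 5 h at 37 C/5% CO2 before compound addition. Nonlytic NanoLuc luminescence from viable-cell prosubstrate reduction read repeatedly during 40 h treatment at 37 C.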
# [3] = qHTS RealTime-Glo MT Cell Viability Assay in HEK293 cells - 40 hour (AID 1224874); settings: RealTime-Glo luminescence; max response: active compounds read low; also: nearly all actives have a fitted effect of over 50% in size; also: potency is read from the fitted curve at half-maximal effect
# Outline: (§2)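 Cells were seeded together with NanoLuc luciferase and a prosubstrate that viable cells reduce to a luciferase substrate. After a 5 h incubation at 37 C/5% CO2, compounds were added and luminescence was measured repeatedly during 40 h of treatment.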
# [4] = A CellTox Green Cytotoxicity Assay to monitor cytotoxicity in HEK293 cells - 24 hour (AID 1224875); also: series mostly up to about 77 µM; nearly all actives have a fitted effect of over 45% in size
# Outline: as §1
# [5] = A CellTox Green Cytotoxicity Assay to monitor cytotoxicity in HepG2 cells - 16 hour (AID 1224876); also: nearly all actives have a fitted effect of over 45% in size; also: potency is read from the fitted curve at half-maximal effect
# Outline: (§3)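 Read-out is fluorescence of a cyanine dye excluded from live cells that stains DNA of dead HepG2 cells, with signal proportional to cytotoxicity. Plates were read at 0, 8, 16, 24, 32 and 40 h after compound addition.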
# [6] = qHTS RealTime-Glo MT Cell Viability Assay in HepG2 cells - 32 hour (AID 1224877); also: nearly all actives have a fitted effect of over 55% in size; also: potency is read from the fitted curve at half-maximal effect
# Outline: (§4)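 Viability was tracked continuously by NanoLuc luminescence from prosubstrate reduced by living HepG2 cells, at successive time points over 40 h of compound exposure. Cells with reagent were preincubated 5 h at 37 °C before compound addition.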
# [7] = A CellTox Green Cytotoxicity Assay to monitor cytotoxicity in HepG2 cells - 24 hour (AID 1224878); also: nearly all actives have a fitted effect of over 45% in size; also: potency is read from the fitted curve at half-maximal effect
# Outline: as §3
# [8] = A CellTox Green Cytotoxicity Assay to monitor cytotoxicity in HepG2 cells - 40 hour (AID 1224879); also: nearly all actives have a fitted effect of over 40% in size; also: potency is read from the fitted curve at half-maximal effect
# Outline: as §3
# [9] = qHTS RealTime-Glo MT Cell Viability Assay in HEK293 cells - 0 hour (AID 1224880); also: nearly all actives have a fitted effect of over 45% in size; also: potency is read from the fitted curve at half-maximal effect
# Outline: as §2
# [10] = A CellTox Green Cytotoxicity Assay to monitor cytotoxicity in HepG2 cells - 0 hour (AID 1224882); also: nearly all actives have a fitted effect of over 35% in size
# Outline: as §3
# [11] = A CellTox Green Cytotoxicity Assay to monitor cytotoxicity in HepG2 cells - 32 hour (AID 1224883); also: nearly all actives have a fitted effect of over 50% in size; also: potency is read from the fitted curve at half-maximal effect
# Outline: as §3
# [12] = qHTS RealTime-Glo MT Cell Viability Assay in HepG2 cells - 16 hour (AID 1224885); also: nearly all actives have a fitted effect of over 50% in size; also: potency is read from the fitted curve at half-maximal effect
# Outline: as §4
# [13] = qHTS RealTime-Glo MT Cell Viability Assay in HEK293 cells - 24 hour (AID 1224886); also: nearly all actives have a fitted effect of over 50% in size; also: potency is read from the fitted curve at half-maximal effect
# Outline: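 Viability tracked continuously by luminescence as live cells reduce a prosubstrate for NanoLuc; HEK293 cells preincubated 5 h, compound-treated at 37 C, and read at 0, 8, 16, 24, 32 and 40 h.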
# [14] = qHTS RealTime-Glo MT Cell Viability Assay in HEK293 cells - 8 hour (AID 1224887); also: nearly all actives have a fitted effect of over 50% in size; also: potency is read from the fitted curve at half-maximal effect
# Outline: as §2
# [15] = A CellTox Green Cytotoxicity Assay to monitor cytotoxicity in HEK293 cells - 16 hour (AID 1224888); also: nearly all actives have a fitted effect of over 35% in size; also: potency is read from the fitted curve at half-maximal effect
# Outline: as §1
# [16] = qHTS RealTime-Glo MT Cell Viability Assay in HepG2 cells - 0 hour (AID 1224889); also: nearly all actives have a fitted effect of over 50% in size; also: potency is read from the fitted curve at half-maximal effect
# Outline: as §4
# [17] = A CellTox Green Cytotoxicity Assay to monitor cytotoxicity in HepG2 cells - 8 hour (AID 1224890); also: nearly all actives have a fitted effect of over 45% in size; also: potency is read from the fitted curve at half-maximal effect
# Outline: as §3
# [18] = A CellTox Green Cytotoxicity Assay to monitor cytotoxicity in HEK293 cells - 32 hour (AID 1224881); also: nearly all actives have a fitted effect of over 40% in size; also: potency is read from the fitted curve at half-maximal effect
# Outline: as §1
# [19] = A CellTox Green Cytotoxicity Assay to monitor cytotoxicity in HEK293 cells - 8 hour (AID 1224884); also: nearly all actives have a fitted effect of over 35% in size; also: potency is read from the fitted curve at half-maximal effect
# Outline: as §1
Compound,Potency [1],Potency [2],max response [3],Potency [4],Potency [5],Potency [6],Potency [7],Potency [8],Potency [9],Potency [10],Potency [11],Potency [12],Potency [13],Potency [14],Potency [15],Potency [16],Potency [17],Potency [18],Potency [19],Potency [3]
CCCCCCC(C)(C)C(=O)O,inactive,inactive,4.14% (inactive),inactive,inactive,inactive,inactive,inactive,inactive,inactive,inactive,inactive,inactive,inactive,inactive,inactive,inactive,–,–,–
C[C@H]1c2cccc(O)c2C(O)=C2C(=O)[C@]3(O)C(O)=C(C(N)=O)C(=O)[C@@H](N(C)C)[C@@H]3[C@@H](O)[C@@H]21,inactive,inactive,0.751% (inactive),–,inactive,inactive,inactive,inactive,inactive,inactive,inactive,inactive,inactive,inactive,inactive,inactive,–,inactive,inactive,–
C=COCC(C)C,inactive,inactive,–,inactive,inactive,inactive,inactive,inactive,inactive,inactive,inactive,–,–,–,inactive,inactive,inactive,–,inactive,–
CCCC(=O)C(=O)O,inactive,inactive,13.4% (inactive),inactive,inactive,inactive,inactive,inactive,inactive,–,inactive,–,inactive,inactive,inactive,inactive,inactive,–,inactive,–
CCC(C)COC(C)=O (centres undefined),inactive,inactive,12% (inactive),inactive,inactive,inactive,inactive,inactive,inactive,inactive,inactive,–,inactive,inactive,inactive,inactive,inactive,inactive,inactive,–
CC(C)(C)CC(=O)OCC(=O)[C@@]1(O)CC[C@H]2[C@@H]3CCC4=CC(=O)C=C[C@]4(C)[C@H]3[C@@H](O)C[C@@]21C,inactive,inactive,–,–,inactive,inactive,inactive,inactive,7.56 µM (active),–,inactive,–,21.3 µM (active),–,inactive,1.34 µM (active),–,–,inactive,19 µM (active)
O=C(CCCN1CC=C(n2c(=O)[nH]c3ccccc32)CC1)c1ccc(F)cc1,inactive,inactive,–,inactive,inactive,inactive,–,inactive,inactive,inactive,inactive,inactive,10.7 µM (active),16.9 µM (active),inactive,–,inactive,inactive,inactive,9.52 µM (active)
O=C(/C=C/c1ccccc1)OCCc1ccccc1,inactive,inactive,-0.613% (inactive),inactive,inactive,inactive,inactive,–,inactive,inactive,inactive,inactive,inactive,inactive,inactive,inactive,inactive,inactive,inactive,–
CC(C)(O)c1ccc(CNC(=O)c2cccnc2Oc2ccc3nonc3c2)cc1,inactive,inactive,–,inactive,inactive,inactive,inactive,inactive,inactive,inactive,inactive,inactive,–,inactive,inactive,inactive,–,inactive,inactive,–
CC(=O)OCC(=O)NCCCOc1cccc(CN2CCCCC2)c1,inactive,inactive,1.71% (inactive),–,inactive,inactive,inactive,inactive,inactive,inactive,inactive,inactive,inactive,inactive,inactive,inactive,–,inactive,inactive,–
CCOC(=O)OC(C)OC(=O)[C@@H]1N2C(=O)[C@@H](NC(=O)[C@H](N)c3ccccc3)[C@H]2SC1(C)C (some centres undefined),inactive,inactive,-0.757% (inactive),–,inactive,inactive,inactive,inactive,inactive,inactive,inactive,inactive,inactive,inactive,inactive,inactive,inactive,inactive,inactive,–
CN1CCCN=C1COC(=O)C(O)(c1ccccc1)C1CCCCC1 (centres undefined),inactive,inactive,–,–,inactive,inactive,inactive,–,inactive,inactive,inactive,inactive,–,inactive,inactive,inactive,inactive,inactive,inactive,–
CCOC(=O)c1ccc(O)c(O)c1,inactive,inactive,-21.6% (inactive),inactive,–,inactive,inactive,inactive,inactive,–,inactive,–,inactive,inactive,inactive,inactive,–,inactive,inactive,–
CC(C)=CCC/C(C)=C/CC/C(C)=C/CCC(=O)OC/C=C(\C)CCC=C(C)C,inactive,inactive,2.19% (inactive),inactive,inactive,inactive,inactive,inactive,inactive,inactive,inactive,–,inactive,inactive,inactive,–,–,inactive,inactive,–
N#CCCN(CCO)CCO,inactive,inactive,0.524% (inactive),inactive,inactive,inactive,inactive,inactive,inactive,inactive,inactive,inactive,inactive,inactive,inactive,inactive,–,–,inactive,–
CCC1NC(=O)c2cc(S(N)(=O)=O)c(Cl)cc2N1 (centres undefined),inactive,inactive,6.45% (inactive),inactive,inactive,inactive,inactive,inactive,inactive,–,inactive,inactive,inactive,inactive,inactive,inactive,inactive,inactive,inactive,–
CCCCCCCCOc1ccc(C(=O)O)cc1,inactive,inactive,-8.38% (inactive),inactive,inactive,inactive,inactive,inactive,inactive,inactive,inactive,inactive,inactive,inactive,inactive,inactive,–,–,inactive,–
O=C1Cc2ccccc2N1c1c(Cl)cccc1Cl,inactive,inactive,–,inactive,inactive,inactive,–,–,inactive,inactive,–,inactive,38.9 µM (active),–,inactive,inactive,inactive,inactive,inactive,21.9 µM (active)
COC(=O)C1=C(C)NC(C)=C(C(=O)O[C@@H]2CCCN(Cc3ccccc3)C2)[C@@H]1c1cccc([N+](=O)[O-])c1,inactive,inactive,-29.2% (inactive),–,inactive,–,inactive,inactive,8.49 µM (active),inactive,inactive,–,inactive,inactive,inactive,5.35 µM (active),inactive,inactive,inactive,–
CCOC(C)=O,inactive,inactive,0.693% (inactive),inactive,inactive,inactive,inactive,–,inactive,inactive,inactive,inactive,inactive,inactive,inactive,–,inactive,inactive,inactive,–
CCCCCCCCCCCCCCN(CCO)CCO,38.9 µM (active),54.9 µM (active),–,–,49 µM (active),19.5 µM (active),24.5 µM (active),–,–,inactive,19.5 µM (active),43.6 µM (active),21.9 µM (active),–,54.9 µM (active),inactive,54.9 µM (active),38.9 µM (active),54.9 µM (active),19.5 µM (active)
O=c1c(O)c(-c2ccc(O)cc2)oc2cc(O)cc(O)c12,inactive,inactive,–,inactive,inactive,inactive,inactive,inactive,inactive,inactive,inactive,inactive,–,–,inactive,inactive,inactive,inactive,inactive,–
CC(O)c1ccccc1 (centres undefined),inactive,inactive,19.3% (inactive),inactive,inactive,inactive,inactive,inactive,inactive,inactive,inactive,inactive,inactive,inactive,inactive,–,inactive,–,inactive,–
CC(C)C[C@H](NC(=O)[C@H](CCc1ccccc1)NC(=O)CN1CCOCC1)C(=O)N[C@@H](Cc1ccccc1)C(=O)N[C@@H](CC(C)C)C(=O)[C@@]1(C)CO1,0.0756 µM (active),inactive,–,inactive,10.7 µM (active),0.0268 µM (active),0.268 µM (active),0.0169 µM (active),inactive,inactive,0.0239 µM (active),–,0.0674 µM (active),inactive,inactive,–,–,0.301 µM (active),inactive,0.0268 µM (active)
COc1cc(N)c(Cl)cc1C(=O)NC1CCN(CCCOc2ccc(F)cc2)CC1OC (centres undefined),inactive,inactive,–,inactive,inactive,inactive,inactive,–,inactive,inactive,–,inactive,3.01 µM (active),3.01 µM (active),inactive,inactive,inactive,inactive,inactive,3.01 µM (active)
Clc1ccc(Nc2nnc(Cc3ccncc3)c3ccccc23)cc1,inactive,inactive,–,inactive,inactive,inactive,inactive,inactive,inactive,–,inactive,–,–,–,inactive,–,–,inactive,inactive,19 µM (active)
O=c1cc(-c2ccccc2)oc2cc(O)cc(O)c12,inactive,inactive,–,inactive,inactive,–,–,–,inactive,inactive,–,–,–,–,inactive,–,inactive,inactive,inactive,–
CC1CC(C)C(=O)C1=O (centres undefined),inactive,inactive,–,inactive,inactive,inactive,inactive,–,inactive,–,inactive,inactive,13.8 µM (active),inactive,inactive,–,inactive,inactive,inactive,13.8 µM (active)
C=C1C[C@@]23CC[C@H]4[C@@](C)(CCC[C@@]4(C)C(=O)O[C@@H]4O[C@H](CO)[C@@H](O)[C@H](O)[C@H]4O)[C@@H]2CC[C@]1(O[C@@H]1O[C@H](CO)[C@@H](O)[C@H](O[C@@H]2O[C@H](CO)[C@@H](O)[C@H](O)[C@H]2O)[C@H]1O[C@@H]1O[C@H](CO)[C@@H](O)[C@H](O)[C@H]1O)C3,inactive,inactive,3.82% (inactive),inactive,inactive,inactive,inactive,–,inactive,–,inactive,inactive,inactive,inactive,inactive,inactive,inactive,inactive,inactive,–
